Reference: PubChem BioAssay (NCI)
The panel holds about 83,000 compounds, 20% with a hit somewhere; the sample as a whole holds those more often.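 Values shown are percent growth following 48 h exposure of cells in 96-well plates to a single concentration of compound; below 10 was considered active.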 Values without a mark were called inactive. The source made the active and inactive calls.

Experiments:
Experiment in all cases: NCI-60 one-dose screen, 48 h (100 = growth as untreated, 0 = no growth, -100 = all killed)
Settings in all cases: 10 µM unless noted
T-47D breast = tested on: T-47D breast
BT-549 breast = tested on: BT-549 breast
MDA-MB-435 melanoma = tested on: MDA-MB-435 melanoma
SW-620 colon = tested on: SW-620 colon
MCF7 breast = tested on: MCF7 breast
HCT-116 colon = tested on: HCT-116 colon
HCC-2998 colon = tested on: HCC-2998 colon
KM12 colon = tested on: KM12 colon

Row | SMILES | growth (T-47D breast) | growth (BT-549 breast) | growth (MDA-MB-435 melanoma) | growth (SW-620 colon) | growth (MCF7 breast) | growth (HCT-116 colon) | growth (HCC-2998 colon) | growth (KM12 colon)
1 | COc1ccc(C/C(C)=C(\c2ccc(Cl)cc2)c2ccc(OCCCN(C)C)cc2)cc1 | 62.1% | 91.3% | 82.6% | 60.8% | 16.2% | 60.3% | 47.1% | 68.6%
2 | C=C1C(=O)O[C@H]2[C@H]1CC/C(COC(=O)/C=C\C(=O)NCc1ccc(Cn3c(=O)sn(CCCCl)c3=O)cc1)=C\CC[C@@]1(C)O[C@@H]21 | 61.5% | 88.2% | 52.8% | 22.1% | 41.8% | 26.6% | 100% | 99.4%
3 | O=C(/C=C/c1ccco1)Nc1ncc(Cc2cc(Cl)ccc2Cl)s1 | 37.4% | 17.1% | -47.3% (active) | 20.6% | 13.3% | 16.3% | 13.9% | 10.4%
4 | CCN(CC)C(=O)C1=C(C)NC(=O)NC1c1ccc2c(c1)OCO2 (stereo not drawn) | 104% | 111% | 108% | 105% | 97.4% | 110% | 114% | 112%
5 | C#CCOc1cccc(Nc2ncnc3c2ncn3C2CCN(C(=O)CCl)C2)c1 (stereo not drawn) | -45.2% (active) | -62.5% (active) | -23.8% (active) | -64.2% (active) | -50.9% (active) | 1.32% (active) | -22.8% (active) | 23.7%
6 | O=C(Nc1cc(Cl)cc(Cl)c1)Oc1c(Cl)c(Cl)c(Cl)c(Cl)c1Cl | 77.5% | 74.9% | 75.9% | 88.3% | 83% | 62.1% | 93.4% | 83.3%
7 | COc1ccc(/C=C(/C(=O)N2CCNCC2)c2cc(OC)c(OC)c(OC)c2)cc1O | 31.6% | 58.5% | -45% (active) | 35.1% | 23% | 19.8% | 78.4% | 21.3%
8 | COc1ccc(N=C2NN=C(c3c[nH]c4ccccc34)CS2)cc1OC | 57.5% | -0.386% (active) | -8.16% (active) | 50.4% | 42.1% | 39.1% | 71.7% | 23.7%
9 | CCOC(=O)CC[C@H](NC(=O)c1ccc(N(C)Cc2cnc3nc(N)nc(N)c3n2)c2ccccc12)C(=O)OCC | 53.9% | 51.1% | 37.4% | 22% | 18.4% | 20.4% | 35.6% | 23.8%
10 | COC(=O)c1ccc2cc(OC)c(OC)cc2c1 | 96.1% | 90.5% | 98.8% | 99% | 92.2% | 95.6% | 98.8% | 108%
11 | CCCCCCCCCCOC(=O)c1nn(C(C)=O)c2cc(C)c(C)cc12 | 99.7% | 90.5% | 100% | 97.3% | 94% | 75.4% | 105% | 104%
12 | COc1ccc(C2C3=C(COC3=O)N(CCO)c3cc4c(cc32)OCO4)cc1OC (stereo not drawn) | 87.5% | 80.5% | 5.99% (active) | 61.6% | 64.3% | 68.6% | 74.5% | 62.4%
13 | O=C(Nc1cccnc1Nc1ccc(Cl)cc1)c1cn(Cc2cccc(Oc3ccccc3)c2)nn1 | 48.1% | 52.2% | -30.2% (active) | 36.5% | 19.6% | 23.4% | 63.9% | 31.8%
14 | CCC(C)(C)c1ccc(Nc2ccc(Nc3ccc(C(C)(C)CC)cc3)cc2)cc1 | 58.4% | 133% | 97.1% | 85.5% | 80% | 60.5% | 101% | 89.9%
15 | C=C(C)[C@@H]1CC[C@]2(C(=O)N3CCN(C)CC3)CC[C@]3(C)[C@H](CC[C@@H]4[C@@](C)(CCC(=O)O)[C@H](C(=C)C)CC[C@]43C)[C@@H]12 | 85.7% | 96.8% | 93.6% | 99.7% | 82.8% | 68.2% | 93.8% | 68.7%
16 | CN(C)CCn1c(=O)c2ccccc2n2nc3ccccc3c12 | 99.8% | 103% | 100% | 64.2% | 72.6% | 71.1% | 99.8% | 95%
